Reference: PubChem BioAssay (Tox21)
Records with an inconclusive call do not appear. Active and inactive are the calls of the source. Unless noted, the call rests on the fitted dose curve; in most records, active means well fitted curve in the direction sought with a large enough effect in the repeat runs; inconclusive means weak or mixed curves; inactive means no such curve, though single readings can be large; an effect the other way counts as inactive or inconclusive.

Assays:
[1] = qHTS assay to identify small molecule antagonists of the estrogen related receptor (ERR) signaling pathway from Tox21 library - cell viability counter screen (AID 1224834); further: nearly all actives have a fitted effect of over 30% in size; further: potency means the concentration at half of the fitted maximal effect
How it was run: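 ERR reporter cells were plated 6 h before compound addition, then exposed to test compounds in DMSO for 17.5 h at 37 C. Viability was read as CellTiter-Fluor fluorescence after a 30-minute incubation at 37 C.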

[2] = biological target: Luciferin 4-monooxygenase (Photinus pyralis) (UniProt P08659); assay: qHTS assay to identify small molecule inhibitors of firefly luciferase (AID 1224835); further: nearly all actives have a fitted effect of over 25% in size; further: potency means the concentration at half of the fitted maximal effect
Sequence of Luciferin 4-monooxygenase (Photinus pyralis) (P08659 whole entry, looked up): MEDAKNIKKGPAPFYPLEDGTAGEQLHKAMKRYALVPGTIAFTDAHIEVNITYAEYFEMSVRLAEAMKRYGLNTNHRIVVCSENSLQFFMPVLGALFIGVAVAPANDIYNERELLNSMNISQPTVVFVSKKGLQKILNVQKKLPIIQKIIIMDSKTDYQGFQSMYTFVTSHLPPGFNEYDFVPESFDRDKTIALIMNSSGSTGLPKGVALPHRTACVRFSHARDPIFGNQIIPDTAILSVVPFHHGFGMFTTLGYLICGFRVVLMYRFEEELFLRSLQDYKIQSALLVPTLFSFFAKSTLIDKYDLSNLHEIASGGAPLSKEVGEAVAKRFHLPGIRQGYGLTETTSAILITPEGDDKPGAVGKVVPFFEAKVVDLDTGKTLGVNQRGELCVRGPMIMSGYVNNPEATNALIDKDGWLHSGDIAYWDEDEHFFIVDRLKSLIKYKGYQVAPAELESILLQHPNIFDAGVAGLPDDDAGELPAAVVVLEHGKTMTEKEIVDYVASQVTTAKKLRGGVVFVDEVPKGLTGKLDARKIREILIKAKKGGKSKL
How it was run: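 Quantitative HTS format; KM concentrations of both substrates. Purified P. pyralis FLuc activity quantified from luminescence images.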

[3] = biological target: Nuclear receptor subfamily 1 group I member 3 (Homo sapiens) (UniProt Q14994); assay: qHTS assay to identify small molecule agonists of the constitutive androstane receptor (CAR) signaling pathway (AID 1224839); further: nearly all actives have a fitted effect of over 15% in size; further: potency means the concentration at half of the fitted maximal effect;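 on activation: HepG2 cells stably carrying human CAR and a CYP2B6 luciferase reporter; on the % scale 0 is the no-effect control and ±100 the full control effect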
Sequence of Nuclear receptor subfamily 1 group I member 3 (Homo sapiens) (Q14994 whole entry, looked up): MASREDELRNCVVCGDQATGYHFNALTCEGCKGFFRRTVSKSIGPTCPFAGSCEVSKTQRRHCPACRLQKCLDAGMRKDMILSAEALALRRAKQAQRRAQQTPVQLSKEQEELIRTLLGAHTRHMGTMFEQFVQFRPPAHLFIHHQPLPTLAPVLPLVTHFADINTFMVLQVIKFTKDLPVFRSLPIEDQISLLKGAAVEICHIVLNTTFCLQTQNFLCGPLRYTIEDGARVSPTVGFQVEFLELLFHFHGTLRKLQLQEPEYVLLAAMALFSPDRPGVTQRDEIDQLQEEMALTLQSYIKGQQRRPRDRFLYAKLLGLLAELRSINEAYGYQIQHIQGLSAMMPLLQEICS
How it was run: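 Cells were plated and incubated 4 hrs, then dosed with compounds at 15 concentrations. PK11195 was added to 0.75 uM final. After 24 hrs at 37 C, luciferase luminescence was measured.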

[4] = qHTS assay to identify small molecule antagonists of the estrogen related receptor signaling pathway with the pleiotropic PPARgamma coactivator (PGC) from Tox21 10K library (AID 1224841; call rule not given here; further: actives are mostly falling curves and most rising ones were filed inactive; nearly all actives have a fitted effect of over 50% in size; further: potency means the concentration at half of the fitted maximal effect)
How it was run: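 PGC/ERR reporter cells were seeded at 2,000 cells/well and held 6 hours at 37 C/5% CO2 before pin-tool addition of compounds in DMSO. After 18 hours at 37 C, One-Glo was added and luminescence read after 30 minutes at room temperature.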

[5] = qHTS assay to identify small molecule agonists of the estrogen related receptor signaling pathway with the pleiotropic PPARgamma coactivator (PGC) from Tox21 10K library (AID 1224842); further: on the % scale 0 is the no-effect control and ±100 the full control effect; nearly all actives have a fitted effect of over 15% in size
How it was run: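 PGC/ERR reporter cells (NTP line) were seeded 2,000 per well, rested 6 h at 37 C/5% CO2, then pin-dosed with compounds in DMSO for 18 h at 37 C; luciferase read by One-Glo luminescence after 30 min at room temperature.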

[6] = biological target: Thyrotropin receptor (Homo sapiens) (UniProt P16473); assay: qHTS assay to identify small molecule agonists of the thyroid stimulating hormone receptor (TSHR) signaling pathway (AID 1224843; calls by dose curve; further: on the % scale 0 is the no-effect control and ±100 the full control effect; nearly all actives have a fitted effect of over 45% in size)
Sequence of Thyrotropin receptor (Homo sapiens) (P16473 whole entry, looked up): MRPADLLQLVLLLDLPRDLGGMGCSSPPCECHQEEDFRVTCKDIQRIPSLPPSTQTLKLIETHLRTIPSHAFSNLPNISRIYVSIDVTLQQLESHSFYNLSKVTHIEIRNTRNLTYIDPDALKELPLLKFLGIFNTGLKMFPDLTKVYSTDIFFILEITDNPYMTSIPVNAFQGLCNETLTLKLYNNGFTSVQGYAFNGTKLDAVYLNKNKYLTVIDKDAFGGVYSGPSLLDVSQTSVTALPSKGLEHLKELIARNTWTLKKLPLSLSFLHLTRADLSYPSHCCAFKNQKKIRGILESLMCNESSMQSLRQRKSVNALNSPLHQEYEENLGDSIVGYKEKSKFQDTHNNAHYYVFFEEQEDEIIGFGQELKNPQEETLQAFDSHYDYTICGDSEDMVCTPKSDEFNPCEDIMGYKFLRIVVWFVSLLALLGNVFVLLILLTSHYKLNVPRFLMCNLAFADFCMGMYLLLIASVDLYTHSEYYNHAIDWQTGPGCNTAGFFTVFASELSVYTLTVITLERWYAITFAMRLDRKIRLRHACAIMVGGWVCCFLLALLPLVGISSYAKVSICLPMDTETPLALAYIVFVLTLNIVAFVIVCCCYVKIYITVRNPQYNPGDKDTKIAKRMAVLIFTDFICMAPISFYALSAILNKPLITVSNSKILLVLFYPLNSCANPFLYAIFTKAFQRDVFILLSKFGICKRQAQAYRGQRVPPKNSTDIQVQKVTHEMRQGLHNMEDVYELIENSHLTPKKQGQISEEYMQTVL
How it was run: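 TSHR-expressing HEK293 cells (800 per well) were exposed to compounds for 30 min at room temperature. cAMP was then detected by HTRF competition with cAMP-d2 and anti-cAMP cryptate, read after 1 h at room temperature. Fifteen concentrations, triplicate.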

[7] = qHTS assay to identify small molecule agonists of the hypoxia (HIF-1) signaling pathway (AID 1224846; active means well fitted activation curve with a large enough effect in the signal ratio in the repeat runs, not every such curve was filed as active; the % refers to the signal ratio; further: on the % scale 0 is the no-effect control and ±100 the full control effect)
How it was run: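 HRE-bla ME-180 cells (beta-lactamase reporter under hypoxia response element) were plated at 2,000 cells/well in medium with 0.5% dialyzed FBS, rested 5 hrs, then given compounds in DMSO for 17 hrs at 37C, 5% CO2. Reporter induction was read with CCF4-AM FRET substrate.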

[8] = qHTS assay to identify small molecule agonists of H2AX - cell viability counter screen (AID 1224847; calls by dose curve; further: nearly all actives have a fitted effect of over 30% in size; further: potency means the concentration at half of the fitted maximal effect)
How it was run: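 Cytotoxicity counter screen in wild-type CHO-K1 cells: a 3 hr compound treatment at 37C across 15 concentrations, followed by CellTiter-Glo luminescence to gauge viable cells.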

[9] = qHTS assay to identify small molecule antagonists of the estrogen related receptor (ERR) signaling pathway from Tox21 library (AID 1224848); further: potency means the concentration at half of the fitted maximal effect; nearly all actives have a fitted effect of over 50% in size
How it was run: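 Cells: ERR line, 2,000/well; 6 h preincubation 37 C/5% CO2. Cpd in DMSO via pin tool; 18 h, 37 C. ONE-Glo, 30 min RT, luminescence.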

[10] = qHTS assay to identify small molecule agonists of the estrogen related receptor (ERR) signaling pathway from Tox21 library (AID 1224849; calls by dose curve; further: on the % scale 0 is the no-effect control and ±100 the full control effect; nearly all actives have a fitted effect of over 15% in size); details: ERR reporter cell line, ONE-Glo luciferase, 18 h; at 92.4 µM (top of the series) unless noted
How it was run: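 ERR reporter cell line (NTP) seeded, rested 6 h at 37 C/5% CO2, then pinned with Tox21 compounds in DMSO. After 18 h at 37 C, ONE-Glo luciferase luminescence was read following 30 min at room temperature.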

[11] = qHTS RealTime-Glo MT Cell Viability Assay in HepG2 cells - 24 hour (AID 1224867); further: nearly all actives have a fitted effect of over 50% in size; further: potency means the concentration at half of the fitted maximal effect
How it was run: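 Cell number in HepG2 cultures estimated from NanoLuc luminescence generated by metabolic reduction of a prosubstrate by living cells. The homogeneous, nonlytic format allowed repeated reads at 0, 8, 16, 24, 32 and 40 h of compound exposure.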

[12] = qHTS RealTime-Glo MT Cell Viability Assay in HepG2 cells - 40 hour (AID 1224870); further: nearly all actives have a fitted effect of over 50% in size; further: potency means the concentration at half of the fitted maximal effect
How it was run: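 HepG2 cells mixed with RealTime-Glo MT reagents (NanoLuc plus cell-permeant prosubstrate) were seeded at 600 cells/well, incubated 5 h at 37 C/5% CO2, then pinned with compounds in DMSO; nonlytic luminescence tracked viability during 40 h treatment.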

[13] = qHTS assay to identify small molecule agonists of the constitutive androstane receptor (CAR) signaling pathway - cell viability counter screen (AID 1224836); further: nearly all actives have a fitted effect of over 45% in size; further: potency means the concentration at half of the fitted maximal effect
How it was run: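 Cells were seeded and incubated 4 hrs. Compounds were added across 15 concentrations together with PK11195 at 0.75 uM final. Plates were incubated 23 hrs at 37 C. CellTiter-Fluor was added and fluorescence measured.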

[14] = qHTS assay to identify small molecule antagonists of the constitutive androstane receptor (CAR) signaling pathway - cell viability counter screen (AID 1224837); further: nearly all actives have a fitted effect of over 45% in size; further: potency means the concentration at half of the fitted maximal effect
How it was run: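 HepG2 cells stably expressing hCAR and a CYP2B6-2.2kb reporter were plated and pre-incubated 4 hr at 37 C/5% CO2, then given compounds at 15 concentrations plus 50 nM CITCO (final). After 23 hr, viability was read by CellTiter-Fluor fluorescence.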

[15] = qHTS assay to identify small molecule antagonists of the estrogen related receptor signaling pathway with the pleiotropic PPARgamma coactivator (PGC) from Tox21 10K library - cell viability counter screen (AID 1224840; active means well fitted cell-killing curve with a large enough effect in the repeat runs, not every such curve was filed as active; further: nearly all actives have a fitted effect of over 40% in size; further: potency means the concentration at half of the fitted maximal effect)
How it was run: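 PGC/ERR cells were seeded at 2,000 cells/well and left 6 hours at 37 C/5% CO2 before pin-tool addition of compounds in DMSO. After 17.5 hours at 37 C, CellTiter-Fluor was added and fluorescence read 30 minutes later.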

[16] = qHTS assay to identify small molecule agonists of the hypoxia (HIF-1) signaling pathway - cell viability counter screen (AID 1224844; calls by dose curve; further: nearly all actives have a fitted effect of over 50% in size; further: potency means the concentration at half of the fitted maximal effect)
How it was run: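 HRE-bla ME-180 cells in medium with 0.5% dialyzed FBS were preincubated 5 hrs at 37C, exposed to compounds for 17 hrs, then viability was read as CellTiter-Glo luminescence after 30 min at room temperature, in the reporter wells.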

[17] = qHTS assay to identify small molecule agonists of H2AX (AID 1224845; active means well fitted activation curve with a large enough effect in the signal ratio in the repeat runs, not every such curve was filed as active; the % refers to the signal ratio; further: on the % scale 0 is the no-effect control and ±100 the full control effect)
How it was run: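 Wild-type CHO-K1 cells plated overnight, then exposed 3 hr at 37C to compounds at 15 concentrations (0.76% DMSO). Lysed, then HTRF anti-pH2AX(S139)-cryptate/anti-H2AX-d2 detection after 24 hr at room temperature; emissions 665 and 620 nm.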

[18] = qHTS RealTime-Glo MT Cell Viability Assay in HEK293 cells - 32 hour (AID 1224868); further: nearly all actives have a fitted effect of over 50% in size; further: potency means the concentration at half of the fitted maximal effect
How it was run: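 Homogeneous bioluminescent viability format in HEK293 cells (600 cells/well). Following 5 h at 37 C/5% CO2, 23 nL compound was pintooled; the signal was measured repeatedly during 40 h incubation.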

[19] = A CellTox Green Cytotoxicity Assay to monitor cytotoxicity in HEK293 cells - 0 hour (AID 1224869)
How it was run: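 HEK293 cells premixed with CellTox Green dye were seeded at 600 cells/well and left 5 h at 37 C/5% CO2 before pin transfer of 23 nL compound in DMSO. Fluorescence from dye bound to dead-cell DNA was read during 40 h treatment.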

[20] = biological target: Nuclear receptor subfamily 1 group I member 3 (Homo sapiens) (UniProt Q14994); assay: qHTS assay to identify small molecule antagonists of the constitutive androstane receptor (CAR) signaling pathway (AID 1224838); further: on the % scale 0 is the no-effect control and ±100 the full control effect; nearly all actives have a fitted effect of over 40% in size
How it was run: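 HepG2 cells stably co-transfected with hCAR and a CYP2B6-2.2kb luciferase reporter were seeded 4 h before compound addition at 15 concentrations. Cells were stimulated with 50 nM CITCO (final) for 24 h at 37 C; luciferase luminescence was then read.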

CC(C)C(O)C(C)(C)CO (stereo unspecified)
inactive: Potency [2] | Potency [3] | Potency [5] | Potency [6] | outcome [7] | Potency [8] | activity change, positive = activation [10] -71.7% | Potency [11] | Potency [12]
active: Potency [1] 0.631 µM | Potency [4] 1.78 µM | Potency [9] 0.891 µM

CCCCCC
inactive: Potency [1] | Potency [13] | Potency [14] | Potency [3] | Potency [15] | Potency [6] | Potency [16] | Potency [17] | outcome [7] | Potency [8] | Potency [11] | Potency [18] | Potency [19] | Potency [12]

O[C@@H](CNC[C@H](O)[C@H]1CCc2cc(F)ccc2O1)[C@@H]1CCc2cc(F)ccc2O1
active: Potency [1] 29.8 µM | Potency [4] 33.5 µM | Potency [16] 23.9 µM | Potency [11] 16.9 µM | Potency [18] 19 µM | Potency [12] 15.1 µM
inactive: Potency [2] | Potency [3] | Potency [5] | Potency [6] | Potency [17] | outcome [7] | activity change, positive = activation [10] -67.5% [at 42.5 µM] | Potency [19]

CCCCCCCC/C=C/C(=O)O
inactive: Potency [2] | Potency [13] | Potency [14] | Potency [15] | Potency [16] | Potency [17] | outcome [7] | Potency [11] | Potency [18] | Potency [19] | Potency [12]

COC(=O)Nc1nc2ccc(C(=O)C3CC3)cc2[nH]1
inactive: Potency [13] | Potency [14] | Potency [15] | Potency [6] | Potency [17] | outcome [7] | Potency [8] | Potency [11] | Potency [19] | Potency [12]
active: Potency [2] 19.5 µM

CN1CCCN(C(c2ccccc2)c2ccc(Cl)cc2)CC1 (stereo unspecified)
inactive: Potency [2] | Potency [3] | Potency [4] | Potency [5] | Potency [6] | Potency [17] | activity change, positive = activation [10] -29.3% [at 42.5 µM] | Potency [19]
active: Potency [13] 26.6 µM | Potency [14] 29.8 µM | Potency [15] 26.6 µM

CCN(CC)CCOc1ccccc1C(=O)CCc1ccccc1
active: Potency [3] 26.6 µM | Potency [18] 12 µM
inactive: Potency [2] | Potency [13] | Potency [20] | Potency [15] | Potency [4] | Potency [5] | Potency [6] | Potency [17] | outcome [7] | Potency [8] | activity change, positive = activation [10] -25.9% [at 42.5 µM] | Potency [19]

O=C(O)CCC(=O)OC[C@@H](NC(=O)C(Cl)Cl)[C@H](O)c1ccc([N+](=O)[O-])cc1
inactive: Potency [2] | Potency [13] | Potency [14] | Potency [20] | Potency [3] | Potency [15] | Potency [16] | Potency [17] | outcome [7] | Potency [8] | Potency [11] | Potency [18] | Potency [19] | Potency [12]

COc1cc(NCc2ccc3nc(N)nc(N)c3c2C)cc(OC)c1OC
inactive: Potency [2] | Potency [13] | Potency [3] | Potency [15] | Potency [5] | Potency [16] | outcome [7] | activity change, positive = activation [10] -56.3% [at 42.5 µM] | Potency [11] | Potency [19] | Potency [12]
active: Potency [4] 0.075 µM | Potency [8] 0.22 µM | Potency [9] 0.0473 µM | Potency [18] 0.0268 µM

COc1cc(C(C)=O)ccc1OCCCN1CCC(c2noc3cc(F)ccc23)CC1
active: Potency [18] 10.7 µM
inactive: Potency [14] | Potency [20] | Potency [3] | Potency [15] | Potency [6] | Potency [17] | outcome [7] | Potency [19] | Potency [12]

CC/C=C\C/C=C\C/C=C\CCCCCCCC(=O)OCC
inactive: Potency [2] | Potency [13] | Potency [14] | Potency [5] | Potency [6] | outcome [7] | activity change, positive = activation [10] -28.4% | Potency [11] | Potency [18] | Potency [19]
